Measurements taken from the supplement of paper PMC9694430.
Where “and” joins values, the source holds several entries; their conditions need not be identical. Equal entries are not always repeated. Structures can show the parent of a compound that is named as a salt.

tested on: LOC_OS01G60700-cb002; test: thermal shift delta Tm vs DMSO control; higher = stronger stabilization (binding); settings: 12.5 µM; protein concentration 2 µM
Method in brief: (§1)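 Thermal shift values come from differential scanning fluorimetry on purified rice kinase domains made in E. coli, with melting temperatures obtained from Boltzmann fits. Samples of 19.5 μl held 2 μM kinase, 100 mM potassium phosphate pH 7.5, 150 mM NaCl, 10% glycerol, 5 × SYPRO Orange and compound in DMSO, and were heated from 25°C to 95°C at 0.05°C/s. Each shift is a triplicate mean relative to the DMSO-only protein sample.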
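Also: purified Escherichia coli-expressed rice kinase domain construct.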

Structure (SMILES) | thermal shift delta Tm
C[C@H](CN(C)C)Oc1nc(Nc2cc3cccc(Cl)c3cn2)cnc1C#N | 1.39 °C
CN1c2ccccc2C(=O)Nc2cnc(Nc3ccc(N4CCC(O)CC4)cc3)nc21 | 0.97 °C
CCNc1nc(Nc2cc(F)c(C(=O)N3CCOCC3)cc2OC)ncc1C(F)(F)F | 0.71 °C
COc1cc2ncnc(Nc3ccc(Oc4ccccc4)cc3C)c2cc1OC | 0.09 °C
O=C1NC(=O)/C(=C/c2cccc(C(F)(F)F)c2)S1 | 0.3 °C
COc1ccc(C(=O)Nc2sc3c(c2C(N)=O)CCCC3)cc1OC | 1.23 °C
C#Cc1cccc(Nc2ncnc3cc(OCCOC)c(OCCO)cc23)c1 | 0.24 °C
FC(F)(F)c1ccc(/C=C/c2nc(COc3ccc(CCCCn4ccnn4)cc3)co2)cc1 [Mubritinib (TAK 165)] | 0.41 °C
CNC(=O)Nc1ccc(-c2nc(N3CC4CCC(C3)O4)c3cnn(C4CCC5(CC4)OCCO5)c3n2)cc1 | 0.99 °C
CC(C)(C)NS(=O)(=O)c1cncc(-c2cc(F)c3nc(N)nn3c2)c1 | 1.82 °C
C[C@@H]1CN(CC(=O)Nc2ccc3c(c2)Cc2cccc(-c4cc(=O)cc(N5CCOCC5)o4)c2S3)C[C@H](C)O1 | 0.34 °C
COCCOc1ccc2c(c1)ncn2-c1ccc2cccc(N3CCC(N)CC3)c2n1 | 0.15 °C
Cc1ccc(NC(=O)c2ccc(CN3CCN(C)CC3)cc2)cc1Nc1nc(-c2cccnc2)cs1 [Masitinib (AB1010)] | 0.59 °C
Cn1cc(-c2cnn3c(N)c(Br)c([C@@H]4CCCNC4)nc23)cn1 | 0.1 °C
COc1ccc(-c2cc3c(C)nc(N)nc3n([C@H]3CC[C@H](OCCO)CC3)c2=O)cn1 | 0.9 °C
Cc1ccc(S(=O)(=O)/C=C/C#N)cc1 | -1.01 °C
CCCS(=O)(=O)Nc1ccc(F)c(C(=O)c2c[nH]c3ncc(-c4ccc(Cl)cc4)cc23)c1F [Vemurafenib (PLX4032, RG7204)] | 0.62 °C
C[C@@H](N)c1ccc(C(=O)Nc2ccnc3[nH]ccc23)cc1 | 0.79 °C
O=C(NC1CCNCC1)c1n[nH]cc1NC(=O)c1c(Cl)cccc1Cl | 0.49 °C and 1.4 °C

Structure (SMILES) | thermal shift delta Tm
NCC(=O)Nc1ccc(-n2nc(C(F)(F)F)cc2-c2ccc3c(ccc4ccccc43)c2)cc1 | 0.02 °C
CCn1c(-c2nonc2N)nc2cnc(Oc3cccc(NC(=O)c4ccc(OCCN5CCOCC5)cc4)c3)cc21 | 1.61 °C
COc1cc2c3cc1Oc1c(OC)c(OC)cc4c1[C@@H](Cc1ccc(O)c(c1)Oc1ccc(cc1)C[C@@H]3N(C)CC2)N(C)CC4 [Berbamine (dihydrochloride)] | 1.22 °C
COc1cc2ncc(-c3ccccc3)nc2cc1OC [Tyrphostin AG 1296] | 1.32 °C
C[C@H]1CNCCCN1S(=O)(=O)c1cccc2cncc(F)c12 [Ripasudil (K-115) hydrochloride dihydrate] | 1.6 °C
N#Cc1c(NC(=O)c2cccc3ccccc23)sc2c1CCCC2 [JNK Inhibitor IX] | 0.63 °C
CC(C)N(CCC(=O)c1ccc2ccccc2c1)Cc1ccccc1 | 1.89 °C
COC(=O)c1ccc2c(c1)NC(=O)/C2=C(\Nc1ccc(N(C)C(=O)CN2CCN(C)CC2)cc1)c1ccccc1 [Nintedanib (BIBF 1120)] | 0.96 °C
Nc1ccc(-c2ccc3ncc4ccc(=O)n(-c5cccc(C(F)(F)F)c5)c4c3c2)cn1 [Torin 2] | 1.01 °C
COc1ccc2c(Oc3ccc(NC(=O)c4c(C)n(CC(C)(C)O)n(-c5ccccc5)c4=O)nc3)ccnc2c1 | 0.86 °C
COc1ncc(-c2ccc3nccc(-c4ccnnc4)c3c2)cc1NS(=O)(=O)c1ccc(F)cc1F | 1.17 °C
Cc1c[nH]c(/C=C2\C(=O)Nc3ccccc32)c1CCC(=O)O | 0.67 °C
Cc1cc(Nc2cc(Cl)nc(Oc3ccc([N+](=O)[O-])cc3)n2)n[nH]1 [Autophinib] | -0.44 °C
O=C(c1ccc(/C=C/c2n[nH]c3ccccc23)cc1)N1CCNCC1 | 0.48 °C
COc1ccc(CNC(=O)Nc2ncc([N+](=O)[O-])s2)cc1 | 1.38 °C
Cc1cc2c(F)c(Oc3ncnn4cc(OC[C@@H](C)O)c(C)c34)ccc2[nH]1 | 0.76 °C
C=CC(=O)Nc1cccc(Oc2nc(Nc3ccc(N4CCN(C)CC4)cc3)nc3ccsc23)c1 | 3.14 °C
O=c1cc(N2CCOCC2)oc2c(-c3ccc4c(c3)OCCO4)csc12 | -0.31 °C
c1nc2c(NC3CCCCC3)nc(Nc3ccc(N4CCOCC4)cc3)nc2[nH]1 [Reversine] | 1.27 °C

tested on: LOC_OS01G63280-cb003; test: as above; settings: 12.5 µM; protein concentration 2 µM
Method in brief: as §1

Structure (SMILES) | thermal shift delta Tm
C[C@H](CN(C)C)Oc1nc(Nc2cc3cccc(Cl)c3cn2)cnc1C#N | 0.39 °C
CN1c2ccccc2C(=O)Nc2cnc(Nc3ccc(N4CCC(O)CC4)cc3)nc21 | 2.56 °C
CCNc1nc(Nc2cc(F)c(C(=O)N3CCOCC3)cc2OC)ncc1C(F)(F)F | 0.15 °C
COc1cc2ncnc(Nc3ccc(Oc4ccccc4)cc3C)c2cc1OC | 0.54 °C
O=C1NC(=O)/C(=C/c2cccc(C(F)(F)F)c2)S1 | 0.28 °C
COc1ccc(C(=O)Nc2sc3c(c2C(N)=O)CCCC3)cc1OC | 0.62 °C
C#Cc1cccc(Nc2ncnc3cc(OCCOC)c(OCCO)cc23)c1 | -0.13 °C
FC(F)(F)c1ccc(/C=C/c2nc(COc3ccc(CCCCn4ccnn4)cc3)co2)cc1 [Mubritinib (TAK 165)] | 0.22 °C
CNC(=O)Nc1ccc(-c2nc(N3CC4CCC(C3)O4)c3cnn(C4CCC5(CC4)OCCO5)c3n2)cc1 | 0.45 °C
CC(C)(C)NS(=O)(=O)c1cncc(-c2cc(F)c3nc(N)nn3c2)c1 | 0.83 °C
C[C@@H]1CN(CC(=O)Nc2ccc3c(c2)Cc2cccc(-c4cc(=O)cc(N5CCOCC5)o4)c2S3)C[C@H](C)O1 | 0.3 °C
COCCOc1ccc2c(c1)ncn2-c1ccc2cccc(N3CCC(N)CC3)c2n1 | 1.35 °C
Cc1ccc(NC(=O)c2ccc(CN3CCN(C)CC3)cc2)cc1Nc1nc(-c2cccnc2)cs1 [Masitinib (AB1010)] | 0.19 °C
Cn1cc(-c2cnn3c(N)c(Br)c([C@@H]4CCCNC4)nc23)cn1 | 0.91 °C
COc1ccc(-c2cc3c(C)nc(N)nc3n([C@H]3CC[C@H](OCCO)CC3)c2=O)cn1 | 0.37 °C
Cc1ccc(S(=O)(=O)/C=C/C#N)cc1 | -3.09 °C
CCCS(=O)(=O)Nc1ccc(F)c(C(=O)c2c[nH]c3ncc(-c4ccc(Cl)cc4)cc23)c1F [Vemurafenib (PLX4032, RG7204)] | 14.8 °C
C[C@@H](N)c1ccc(C(=O)Nc2ccnc3[nH]ccc23)cc1 | 0.61 °C
O=C(NC1CCNCC1)c1n[nH]cc1NC(=O)c1c(Cl)cccc1Cl | 0.02 °C and 0.4 °C

Structure (SMILES) | thermal shift delta Tm
NCC(=O)Nc1ccc(-n2nc(C(F)(F)F)cc2-c2ccc3c(ccc4ccccc43)c2)cc1 | 3.67 °C
CCn1c(-c2nonc2N)nc2cnc(Oc3cccc(NC(=O)c4ccc(OCCN5CCOCC5)cc4)c3)cc21 | 0.37 °C
COc1cc2c3cc1Oc1c(OC)c(OC)cc4c1[C@@H](Cc1ccc(O)c(c1)Oc1ccc(cc1)C[C@@H]3N(C)CC2)N(C)CC4 [Berbamine (dihydrochloride)] | -0.06 °C
COc1cc2ncc(-c3ccccc3)nc2cc1OC [Tyrphostin AG 1296] | 1.35 °C
C[C@H]1CNCCCN1S(=O)(=O)c1cccc2cncc(F)c12 [Ripasudil (K-115) hydrochloride dihydrate] | 0.79 °C
N#Cc1c(NC(=O)c2cccc3ccccc23)sc2c1CCCC2 [JNK Inhibitor IX] | -0.18 °C
CC(C)N(CCC(=O)c1ccc2ccccc2c1)Cc1ccccc1 | -2.65 °C
COC(=O)c1ccc2c(c1)NC(=O)/C2=C(\Nc1ccc(N(C)C(=O)CN2CCN(C)CC2)cc1)c1ccccc1 [Nintedanib (BIBF 1120)] | -0.1 °C
Nc1ccc(-c2ccc3ncc4ccc(=O)n(-c5cccc(C(F)(F)F)c5)c4c3c2)cn1 [Torin 2] | 0.11 °C
COc1ccc2c(Oc3ccc(NC(=O)c4c(C)n(CC(C)(C)O)n(-c5ccccc5)c4=O)nc3)ccnc2c1 | 1.14 °C
COc1ncc(-c2ccc3nccc(-c4ccnnc4)c3c2)cc1NS(=O)(=O)c1ccc(F)cc1F | 0.66 °C
Cc1c[nH]c(/C=C2\C(=O)Nc3ccccc32)c1CCC(=O)O | 0.07 °C
Cc1cc(Nc2cc(Cl)nc(Oc3ccc([N+](=O)[O-])cc3)n2)n[nH]1 [Autophinib] | 0.94 °C
O=C(c1ccc(/C=C/c2n[nH]c3ccccc23)cc1)N1CCNCC1 | 0.98 °C
COc1ccc(CNC(=O)Nc2ncc([N+](=O)[O-])s2)cc1 | 0.15 °C
Cc1cc2c(F)c(Oc3ncnn4cc(OC[C@@H](C)O)c(C)c34)ccc2[nH]1 | 1.5 °C
C=CC(=O)Nc1cccc(Oc2nc(Nc3ccc(N4CCN(C)CC4)cc3)nc3ccsc23)c1 | 0.86 °C
O=c1cc(N2CCOCC2)oc2c(-c3ccc4c(c3)OCCO4)csc12 | 0.2 °C
c1nc2c(NC3CCCCC3)nc(Nc3ccc(N4CCOCC4)cc3)nc2[nH]1 [Reversine] | 1.53 °C
